From PubChem BioAssay
Sampled rows, rich in hits. Any-hit rate of the full collection: about 3.2%.
PNC inhibitor – blocks assembly of the perinucleolar compartment. activity change (PNC), negative = inhibition, % at 10 µM. PC3M PTB-GFP, PNC prevalence imaging, 16 h; active compounds read low. 3.1% of 140,000 active. AID 2417;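 active = readout at or below -70, meaning at least 70% loss of cells showing the perinucleolar compartment, a nuclear body marking cancer cells; inconclusive = readout between -30 and a set limit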;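 note: plate controls were DMSO wells for no effect and camptothecin positive control wells for full effect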
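Read-out is percentage of cells bearing a perinucleolar compartment, from automated 20x imaging of fixed, Hoechst-stained PC3M PTB-GFP cells. Cells were seeded 4 h, then exposed 16 h to compound (23 nl of library stock) in duplicate plates.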
15-hLO-2 inh – 15-hLO-2 (ALOX15B) enzyme inhibition; 0.56% of 110,000 active; Potency, µM (highest dose often 57.1 µM), without a hit: top-dose activity change, negative = inhibition, hits mostly inhibitors; O15296; purified 15hLO-2, xylenol orange hydroperoxide absorbance; note: potency is the fitted concentration of half-maximal effect; nearly all actives have a fitted effect of over 60% in size
Target sequence (O15296 whole entry, looked up): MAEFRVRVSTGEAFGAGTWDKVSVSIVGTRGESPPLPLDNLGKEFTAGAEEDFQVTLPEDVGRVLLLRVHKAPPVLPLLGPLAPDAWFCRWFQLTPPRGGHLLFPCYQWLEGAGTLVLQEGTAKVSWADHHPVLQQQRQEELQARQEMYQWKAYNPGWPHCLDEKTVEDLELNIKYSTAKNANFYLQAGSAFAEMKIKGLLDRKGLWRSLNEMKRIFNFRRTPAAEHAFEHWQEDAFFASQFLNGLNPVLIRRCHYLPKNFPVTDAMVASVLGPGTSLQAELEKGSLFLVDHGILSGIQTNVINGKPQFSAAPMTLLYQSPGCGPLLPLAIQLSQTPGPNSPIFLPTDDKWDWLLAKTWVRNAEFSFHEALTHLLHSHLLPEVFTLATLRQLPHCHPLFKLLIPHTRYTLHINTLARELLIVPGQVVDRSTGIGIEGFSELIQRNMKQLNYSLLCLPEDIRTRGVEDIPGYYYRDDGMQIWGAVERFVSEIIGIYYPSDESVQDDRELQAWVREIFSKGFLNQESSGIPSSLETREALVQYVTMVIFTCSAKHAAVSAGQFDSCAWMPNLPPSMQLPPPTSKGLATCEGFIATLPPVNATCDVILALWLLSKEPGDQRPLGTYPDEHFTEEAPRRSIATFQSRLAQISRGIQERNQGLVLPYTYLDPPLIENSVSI
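Enzyme 50 nM, AA 45 uM, 25 mM Hepes pH 7.5 + 0.01% Triton X-100; cpd preinc 15 min RT, rxn 90 min RT; stop/detect with 200 uM XO + 300 uM Fe(II) in 50 mM H2SO4, 30 min; A573/A405.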
ALOX12 inhib – 12-hLO (ALOX12) enzyme inhibition | purified 12-hLO, xylenol orange hydroperoxide absorbance | P18054 | 0.12% of 150,000 active | Potency, µM (highest dose often 57.1 µM), inactives show at the highest dose activity change, negative = inhibition, actives largely listed as inhibitors | AID 1452; note: potency is the fitted concentration of half-maximal effect; nearly all actives have a fitted effect of over 55% in size
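Hydroperoxide formation by human 12-lipoxygenase from 40 uM arachidonic acid was followed colorimetrically via ferric-xylenol orange complex, using the 573/405 nm absorbance ratio. Enzyme concentration was 150 nM, with 30 min reaction at room temperature.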
* hit, by the source's call; ? = inconclusive; . = no result given; [ ] = remark or other dose. Unless noted, calls come from the whole dose curve; as a rule, active = well fitted curve in the direction sought with a large enough effect; inconclusive = small, poorly fitted or top-dose-only effect, or another doubt; inactive = no such curve, though single readings can be large; an effect the other way counts as inactive or inconclusive. Unless noted, % is set by controls: 0 for no effect and ±100 for the full control effect.

SMILES | PNC inhibitor | 15-hLO-2 inh | ALOX12 inhib
Cc1ccccc1NC(=O)C1(C)Cc2ccccc2C(=O)O1 (stereo unspecified) | 75 | . | 2%
CC(=O)Oc1cccc(N2C(=O)C3CC=CCC3C2=O)c1 (stereo unspecified) | ? | -5% | -3%
COc1ccc(NC(=O)CSc2nnc(-c3ccccc3)n2N)cc1 | -100* | . | 4%
COC(=O)C1=C(C(=O)OC)C(c2ccccc2O)c2sc(=O)[nH]c2S1 (stereo unspecified) | 14 | . | -1%
Cc1ccc(C(=O)Nc2ccc3c4c(cccc24)CC3)cc1[N+](=O)[O-] | -81* | . | 3%
CC(=O)Nc1ccc(S(=O)(=O)Nc2nc(CN3CCOCC3)nc3sc4c(c23)CCCC4)cc1 | -1 | 8% | 3%
Cc1cc(N2CCN(S(=O)(=O)c3ccc4c(c3)OCCO4)CC2)n2ncnc2n1 | -3 | 4% | -12%
CCCC1(C)Nc2ccccc2-c2nc3ccccc3n21 (stereo unspecified) | -82* | 0% | -7%
CCCCCC(=O)NNC(=O)c1ccc(-c2ccccc2)cc1 | -4 | -10% | 2%
OB(O)c1csc2ccccc12 | . | 7% | 0%
NC(=O)N1OCC2COc3ccc4ccccc4c3C21 (stereo unspecified) | -10 | 4% | 2%
Cc1cccc([C@H]2[C@@H]3C=CC(C)C[C@@H]3C(=O)N2Cc2ccccc2)c1 (stereo partly specified) | . | 8%[0.0915 µM] | -9%[0.00818 µM]
CC1(C)Oc2ccc(C(=O)NC3CCCC3)cc2N(CC(=O)NC2CCCCC2)C1=O | ? | -4% | 0%
O=C1OC2(c3ccc(O)cc3Oc3cc(O)ccc32)c2ccccc21 | . | -30%[0.0915 µM] | -3%[0.00818 µM]
COC(=O)C1=C(Cn2cnc3ccccc32)NC(=O)NC1c1cc(C)ccc1C (stereo unspecified) | -103* | 2% | 6%
CC(=O)Nc1ccccc1-c1nc2ccccc2nc1OCC(=O)c1ccc2ccccc2c1 | 19 | ? | -12%
CCOc1ccc(S(=O)(=O)N(CC(=O)N/N=C/c2ccc(-c3ccc([N+](=O)[O-])cc3)o2)c2ccccc2)cc1 | 47 | 13µM* | -19%
O=C(Cc1ccc(Br)cc1)OCC(=O)N1CCc2ccccc2C1 | 76 | . | -5%
CCOc1ccc(CNC(=O)c2cc3oc4ccccc4c3n2C)cc1 | ? | -3% | 11%
Nc1ncnc2c1nc(Sc1ccc(Cl)cc1)n2[C@@H]1O[C@H]2COP(=O)(O)O[C@@H]2[C@H]1O | . | 1% | -4%
NCC1O[C@H](O[C@@H]2C(O)[C@H](O[C@H]3OC(CO)C(O)C(N)C3O)[C@@H](N)C[C@H]2N)[C@@H](N)CC1O (stereo partly specified) | . | -5% | -8%
Cc1cccc(C)c1NC(=O)COC(=O)c1cc(-c2cccnc2)nc2ccccc12 | -3 | . | -2%
N#CCC(=O)Nc1ncn(Cc2ccccc2Cl)n1 | -81* | -2% | -2%
Cc1cc(NC(=O)CCC(=O)N(CCC(C)C)CC(=O)NCC2CCCO2)no1 (stereo unspecified) | 0 | -8% | 1%
Cc1ccc(NC(=O)CSc2nnc(Cn3cnc4ccccc43)o2)c(C)c1 | -12 | ? | 15%
SMILES | PNC inhibitor | 15-hLO-2 inh | ALOX12 inhib
CCCCNC(=S)N/N=C/c1ccc(OCC(=O)Nc2c(C)cc(C)cc2C)c(OC)c1 | -82* | . | -5%
CN(C)c1cccc(C(=O)Nc2ccc3nc4n(c(=O)c3c2)CCCCC4)c1 | ? | 2% | 1%
CCC(=O)N1CCc2cc(Br)cc(S(=O)(=O)N3CCCCCC3)c21 | -100* | . | -1%
CCC(C)(C)C1CCC(=NNC(=O)c2ccoc2C)CC1 (stereo unspecified) | 26 | 0% | 0%
COc1ccc(CCN2C(=O)CC(NCCc3ccc(S(N)(=O)=O)cc3)C2=O)cc1OC (stereo unspecified) | -21 | -5% | -8%
CCC(C)(C)n1nnnc1C(c1ccncc1)N1CCC(C)CC1 (stereo unspecified) | -119* | . | -3%
CN(C)c1ccc(N/C=C/C(=O)c2ccco2)cc1 | ? | 25µM* | -15%
Cc1c(NC(=O)OCCSc2nc(N(C)C)nc(N(C)C)n2)sc(=S)n1C | -21 | -18% | -6%
COC(=O)c1[nH]c2ccc(F)cc2c1NC(=O)CCN1CC(C)OC(C)C1 (stereo unspecified) | -89* | 7% | -6%
O=C(c1ccco1)N1CCC2(CC1)CCN(c1ccccc1)CC2 | . | -4% | 0%
O=C(O)/C=C/C(=O)Nc1ccccc1-c1ccccc1 | -109* | ? | -17%
CCCOC(=O)NC1CCS(=O)(=O)C1 (stereo unspecified) | ? | -5% | 2%
CCO | . | -2% | 3%
